# Compounds without any hit were thinned out: in the full panel of roughly 83,000, 20% have a hit.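 Assay: single dose, 48 h. Readout: percent growth (0 = no net growth; negative = cell death). Active: <10.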 Unmarked numbers belong to inactive results. Activity calls are given as the source filed them.
# Columns and labels:
# Assay in all cases: NCI-60 one-dose screen, 48 h (100 = growth as untreated, 0 = no growth, -100 = all killed)
# Conditions in all cases: 10 µM unless noted
# HCT-15 colon = test system: HCT-15 colon
# HT29 colon = test system: HT29 colon
# SNB-75 CNS = test system: SNB-75 CNS
# SNB-19 CNS = test system: SNB-19 CNS
# U251 CNS = test system: U251 CNS
# PC-3 prostate = test system: PC-3 prostate
# SK-MEL-5 melanoma = test system: SK-MEL-5 melanoma
# LOX IMVI melanoma = test system: LOX IMVI melanoma
# SK-MEL-28 melanoma = test system: SK-MEL-28 melanoma
SMILES,growth (HCT-15 colon),growth (HT29 colon),growth (SNB-75 CNS),growth (SNB-19 CNS),growth (U251 CNS),growth (PC-3 prostate),growth (SK-MEL-5 melanoma),growth (LOX IMVI melanoma),growth (SK-MEL-28 melanoma)
O=C(/C(=C(\C(=O)c1ccccc1)c1ccccc1)c1ccccc1)c1ccccc1,24%,37.6%,72.8%,74%,47.3%,30%,59.5%,64.6%,89.8%
c1ccc2[nH]c(-c3ccc(Nc4nc(N5CCCCC5)nc(N5CCOCC5)n4)cc3)nc2c1,-33.9% (active),-28.2% (active),-0.681% (active),10.4%,8.02% (active),12.4%,-90.7% (active),-77.1% (active),-30.2% (active)
COc1ccc(/C=C/C(=O)NCC(C)O)cc1 (configuration not stated),102%,95.1%,84.7%,109%,95.8%,94.5%,101%,97.2%,102%
CC/C=C\C[C@H]1CC=C2C(=O)C=C[C@@H]2CC=CCCCC(=O)O[C@@H](CCCCC)CC=C2C(=O)C=C[C@@H]2CC=CCCCC(=O)O[C@@H](CCCCC)CC=C2C(=O)C=C[C@@H]2CC=CCCCC(=O)O[C@@H](CCCCC)CC=C2C(=O)C=C[C@@H]2CC=CCCCC(=O)O1,47.1% [7.9 µM],2.5% [7.9 µM] (active),65.2% [7.9 µM],25.7% [7.9 µM],-45.8% [7.9 µM] (active),13.5% [7.9 µM],17.9% [7.9 µM],-75.8% [7.9 µM] (active),11.9% [7.9 µM]
Cc1cc(N2CCCCC2)nc(N(CCNc2ccnc3cc(Cl)ccc23)Cc2ccco2)n1,13.8%,6.61% (active),43.9%,-69.9% (active),14.4%,13.9%,-90.5% (active),-12.6% (active),38.9%
O=Cc1nc2ccccc2[nH]1,108%,91%,80%,101%,92.2%,78.7%,102%,91.2%,116%
O=[N+]([O-])c1ccc(N/N=C(\C(=N/Nc2ccc([N+](=O)[O-])cc2[N+](=O)[O-])c2ccccc2)c2ccccc2)c([N+](=O)[O-])c1,84.3%,63.5%,99%,102%,36.4%,85.2%,94.3%,97.7%,101%
O=C1Nc2ccccc2/C1=C/c1cn(CCCn2c3ccccc3c(=O)c3ccccc32)c2ccccc12,82.3%,91.8%,69.7%,98.2%,93.3%,62.5%,74.7%,86%,107%
Brc1ccc2c(c1)c(-c1nc(-c3c[nH]c4ncccc34)cs1)cn2CCCN1CCCCC1,-80% (active),-87.2% (active),67.6%,-68.3% (active),-84.2% (active),2.12% (active),-59.5% (active),-93.5% (active),-84.8% (active)
COC(=O)[C@]12CC[C@@H](C)[C@H](C)[C@@H]1C1=CC[C@@H]3[C@@](C)(CC#N)C4=C(C[C@@]3(C)[C@]1(C)CC2)OC[C@]4(C)C=O,0.689% (active),-20.7% (active),19.3%,8.5% (active),-45.7% (active),9.95% (active),-89% (active),-99% (active),-19.6% (active)
O=C(O[C@@H]1Cc2c(O)cc(O)cc2O[C@@H]1c1cc(O)c(O)c(O)c1)c1cc(O)c2c(c1)OCO2,104%,95.3%,93.8%,104%,83.4%,83.6%,98.5%,95.6%,101%
C=C1C(=O)O[C@H]2[C@H]1CC/C(COC(=O)NCc1c[nH]c3ccccc13)=C\CC[C@@]1(C)O[C@@H]21,4.35% (active),8.59% (active),72.1%,69.4%,82.8%,50.4%,45.2%,16.4%,33.9%
Cc1ccc(N(CC(=O)Nc2ccc(S(=O)(=O)N3CCC(N4CCCC4)CC3)cc2)S(=O)(=O)c2ccc(Cl)cc2)cc1,-47.8% (active),-16.9% (active),62.7%,40.6%,-2.58% (active),12%,-97.6% (active),-88.5% (active),-68.3% (active)
COC(c1ccccc1)(c1ccccc1)c1ccccc1,104%,100%,87.7%,96%,107%,102%,103%,99.2%,109%
Oc1ccc(Nc2ccccc2)cc1,82.5%,99.3%,85.5%,85.8%,86%,65.7%,83%,71.4%,102%
CN(C)c1ccc(C(=O)c2ccc(N(C)C)c(N)c2)cc1N,26%,9.95% (active),-11.3% (active),45.3%,34.4%,49.3%,3.25% (active),53.9%,61.9%
Fc1ccc(Nc2nnc(-c3ccc(Cl)cc3)o2)cc1,98.4%,94.7%,102%,101%,92.1%,86.7%,99.8%,108%,106%
Cc1cccc(C)c1NC(=O)CSC(=S)N1CCCCC1,105%,103%,96%,111%,105%,97.6%,112%,98.2%,105%

# From PubChem BioAssay (NCI)
